The values that follow come from ChEMBL document CHEMBL1157539, “Thousands of chemical starting points for antimalarial lead identification” (Nature, 2010).

Each structure is given as a SMILES string. “And” between values parts separate entries of the source, which are not always exact repeats. Equal values may be shown once.

Common to all, as to type: functional
In assay [1] the test system is Plasmodium falciparum. Description: GSK_TCMDC: Inhibition of Plasmodium falciparum 3D7 in whole red blood cells, using parasite LDH activity as an index of growth. Test compounds present at 2uM.
The subject of assay [2] is Plasmodium falciparum. Description: GSK_TCMDC: Inhibition of Plasmodium falciparum Dd2 in whole red blood cells, using parasite LDH activity as an index of growth. Test compounds present at 2uM.
A further assay deals with HepG2. As to the kind of experiment: GSK_TCMDC: Percent inhibition of human HepG2 cell line. Test compounds present at 10uM.

Regarding `CC[C@H]1CN2CC[C@H]1C[C@H]2[C@H](O)c1cc(-c2ccc(F)cc2C)nc2ccc(OC)cc12.Cl`, the results for the Inhibition in the assay on Plasmodium falciparum [1], in the assay with Plasmodium falciparum [2] and in the assay with HepG2 were 99%, 100% and 0%, respectively.

As to `Oc1cccc(C2CCCN(Cc3cccc4cc[nH]c34)C2)c1` (stereo not given), the results for the Inhibition in the assay with Plasmodium falciparum [1], in the assay with Plasmodium falciparum [2] and in the assay with HepG2 were 100%, 82% and 16%, respectively.

`CC(=O)Nc1ccc2[nH]cc(C3CCN(CC4CCC(NC(=O)/C=C/c5ccc(Cl)c(Cl)c5)CC4)CC3)c2c1` (stereo not given): the Inhibition in the assay on Plasmodium falciparum [1] was 100% and 90%; with Plasmodium falciparum [2], 99% and 59%; in the assay with HepG2 it was 10% and 18%.

Take `COc1ccc(OC)c(C(O)C(C)NCc2cc(Cl)ccc2O)c1.Cl` (stereo not given): the Inhibition in the assay with Plasmodium falciparum [1] came to 97%; with Plasmodium falciparum [2], 99%; in the assay on HepG2, 11%.

On to `CN(C)CCCOc1ccc(CN2CCC(c3c[nH]c4ccc(NCC5CCCCC5)cc34)CC2)cc1.O=C(O)C(F)(F)F`, for which the Inhibition with Plasmodium falciparum [1] came out at 99%; with Plasmodium falciparum [2], 99%; in the assay on HepG2, 58%.

`Cc1[nH]c2ccc(O)cc2c1C1CCN(CC2CCN(C(=O)/C=C/c3ccc(Cl)c(Cl)c3)CC2)CC1`: the results for the Inhibition in the assay on Plasmodium falciparum [1], with Plasmodium falciparum [2] and with HepG2 were 99%, 99% and 23%, respectively.

`CC(C)CN1CCC(N(C)c2cc(NC(=O)c3cccc(F)c3)ccn2)CC1.O=C(O)C(F)(F)F`: the Inhibition stood at 97% with Plasmodium falciparum [1], 10% with Plasmodium falciparum [2] and 8% with HepG2.

As for `O=C(C=Cc1ccccc1C(F)(F)F)NC1CCC(CN2CCC(c3c[nH]c4ccccc34)CC2)CC1` (stereo not given), the Inhibition is 100% in the assay with Plasmodium falciparum [1]; 90% and 47% with Plasmodium falciparum [2]; 47% and 73% in the assay on HepG2.

On to `NCc1cccc(-c2cccc(CN(C(=O)Nc3ccccc3)C3CCN(Cc4ccccc4)CC3)c2)c1.O=C(O)C(F)(F)F`, for which the Inhibition with Plasmodium falciparum [1] stood at 99%; with Plasmodium falciparum [2], 8%; in the assay on HepG2 it was 3%.

Take `O=C(/C=C/c1ccc(Cl)c(Cl)c1)NCC1CCC(N2CCC(c3c[nH]c4ccccc34)CC2)CC1` (stereo not given): the Inhibition in the assay with Plasmodium falciparum [1] was found to be 100%; in the assay with Plasmodium falciparum [2], 95%; with HepG2, 48%.

Consider `O=C(/C=C/c1cc(C(F)(F)F)ccc1F)NC1CCC(CN2CCC(c3c[nH]c4ccccc34)CC2)CC1` (stereo not given), for which the Inhibition in the assay with Plasmodium falciparum [1] was 100%; with Plasmodium falciparum [2], 66%; with HepG2, 5%.

Turning to `Cc1c(C(=O)N[C@@H](C)c2ccccc2)c2cc(O)c(Br)cc2n1C1CCCCC1`, the Inhibition in the assay on Plasmodium falciparum [1] is given as 98%; in the assay with Plasmodium falciparum [2], 95%; with HepG2, 4%.

On to `CC(=O)N(Cc1ccccc1-c1cccc(CNCCc2ccccc2)c1)C1CCN(Cc2ccccc2)CC1.O=C(O)C(F)(F)F`, for which the results for the Inhibition with Plasmodium falciparum [1], in the assay with Plasmodium falciparum [2] and in the assay on HepG2 were 89%, 30% and 19%, respectively.

Turning to `CC[C@H]1CN2CC[C@H]1C[C@H]2[C@H](O)c1cc(Cl)nc2ccc(OC)cc12`, the values for the Inhibition with Plasmodium falciparum [1], in the assay with Plasmodium falciparum [2] and with HepG2 were 100%, 92% and 0%, respectively.

With `CC[C@H]1CN2CC[C@@H]1C[C@H]2[C@H](O)c1cc(N2CCCC(C)(C)C2)nc2ccc(OC)cc12`, the Inhibition in the assay on Plasmodium falciparum [1] came to 100%; in the assay with Plasmodium falciparum [2], 72%; with HepG2, 25%.

As to `O=C(/C=C/c1ccc(Cl)c(Cl)c1)N1CCC2CC(N3CCC(c4c[nH]c5ccccc45)CC3)CCC2C1` (stereo not given), the Inhibition in the assay on Plasmodium falciparum [1] was found to be 100%; with Plasmodium falciparum [2] it was 99%; in the assay with HepG2, 31%.

As to `CC(C)CNCc1ccc(-c2ccc(CN(C(=O)NC3CCCCC3)C3CCN(Cc4ccccc4)CC3)cc2)cc1.O=C(O)C(F)(F)F`, the Inhibition with Plasmodium falciparum [1] was 100%; with Plasmodium falciparum [2] it was 88%; in the assay on HepG2 it was 39%.

Turning to `N#Cc1ccc(N(CCCO)Cc2ccccc2C(F)(F)F)cc1C(F)(F)F`, the Inhibition with Plasmodium falciparum [1] amounted to 91%; with Plasmodium falciparum [2], 23%; in the assay on HepG2 it was 7%.

Turning to `COc1cc(CN2CCN(c3ccnc(N(C)C4CCN(C)CC4)n3)CC2)cc(Cl)c1O`, the Inhibition in the assay on Plasmodium falciparum [1] is 94%; with Plasmodium falciparum [2] it was 63%; in the assay with HepG2, 11%.

In the case of `CN(CC(=O)N1CCN(S(=O)(=O)c2cccc(Cl)c2)CC1CN1CCCC1)c1ccc(Cl)c(Cl)c1` (stereo not given), the Inhibition stood at 89% in the assay with Plasmodium falciparum [1], 32% with Plasmodium falciparum [2] and 32% with HepG2.

Turning to `N#Cc1c(Cl)cccc1Oc1ccc(S(=O)(=O)NC2CCC(CN3CCC(c4c[nH]c5ccccc45)CC3)CC2)cc1` (stereo not given), the Inhibition in the assay with Plasmodium falciparum [1] is 85% and 100%; in the assay on Plasmodium falciparum [2] it was 36% and 16%; in the assay on HepG2 it was 31% and 29%.

For the compound `Cl.O=C(c1cc(C(F)(F)F)cc(C(F)(F)F)c1)N1CCC(CCN2CCC3(CC2)C(=O)NCN3c2ccccc2)CC1Cc1ccc(Cl)c(Cl)c1` (stereo not given), the Inhibition with Plasmodium falciparum [1] was 100%; in the assay with Plasmodium falciparum [2], 77%; in the assay on HepG2 it was 19%.

`CC(C)C[C@H](Nc1ccc(C#N)c2ccccc12)C(=O)N[C@@H]1CCCc2ccccc21.O=C(O)C(F)(F)F`: the Inhibition with Plasmodium falciparum [1] worked out at 99%; in the assay with Plasmodium falciparum [2] it was 100%; in the assay with HepG2, 38%.

Regarding `COC(=O)CN(C(=O)/C=C/c1ccc(Cl)c(Cl)c1)C1CCC(CN2CCC(c3c[nH]c4ccccc34)CC2)CC1` (stereo not given), the results for the Inhibition in the assay with Plasmodium falciparum [1], in the assay with Plasmodium falciparum [2] and in the assay on HepG2 were 100%, 69% and 31%, respectively.

Turning to `OC(CNCc1ccccc1OC(F)F)c1cccc(C(F)(F)F)c1` (stereo not given), the Inhibition in the assay on Plasmodium falciparum [1] is on record as 97%; in the assay with Plasmodium falciparum [2], 52%; in the assay on HepG2, 2%.
